Source: ChEMBL document CHEMBL4888484, “Replenishing the malaria drug discovery pipeline: Screening and hit evaluation of the MMV Hit Generation Library 1 (HGL1) against asexual blood stage Plasmodium falciparum ,using a nano luciferase reporter read-out” (2022)
The whole screen tested about 4,800 compounds, of which about 420 (8.8%) showed an effect of 50% or more. The sample as a whole holds a higher share of strong results than the screen did.

Tested on: Plasmodium falciparum
Experiment: Confirmatory screen in NF54 nanoGlo assay, in single point, at 2uM, 72h
Assay type: functional, Erythrocyte
Conditions: timepoint 72 hour

SMILES | % Inhibition [%]
O=C(Nc1ccc(OC2CCC2)c(F)c1)N1CC[C@H](O)C1 | -2
Cc1nc(N2CCC(c3nc(-c4ccccc4)no3)CC2)c2c(C)noc2n1 | 54
Cc1cc(C)n(NC(=O)CCn2nc(C(F)(F)F)c(Br)c2C2CC2)c(=O)c1 | 3
Cc1cc(NCCc2nccn2C)ncn1 | -15
COc1ccc(S(=O)(=O)N(CC(=O)N2CCN(Cc3ccc4c(c3)OCO4)CC2)C2CCCCC2)cc1OC | -3
Cn1cccc1C(=O)N1CCCN(S(C)(=O)=O)[C@H]2CCC[C@H]2C(=O)NCC1 | 0
COc1ccc2c(O)cc(-c3ccccc3)nc2c1 | -2
CCOC[C@@H](O)CN(Cc1c(-c2ccccc2)noc1N1CCC(C)CC1)CC1CC1 | -7
Cc1nn(C)c(Oc2cccc(F)c2)c1NC(=O)CC(C)C | 8
CCCn1nccc1C(=O)NCCCn1ncc2c(C)cccc21 | -2
COc1ccc(CNC(=O)c2ccc(N3C(=O)[C@@H]4Cc5c([nH]c6ccccc56)C(c5cccc(OC)c5)N4C3=O)cc2)cc1 (some centres not stated) | 49
CCN1CCN(C(=O)c2ccccc2N2CCC(NC(=O)c3cccc(Br)c3)CC2)CC1 | 44
CC1=CCN(C(=O)Nc2nccs2)CC1 | 7
COC(=O)c1[nH]c(C)cc1NC(=O)C1=CCCCCC1 | -2
CCc1nc2c(C(=O)N3CCOc4c(C)cc(C)cc43)ccnc2[nH]1 | 72
Cc1ccc(NC(=O)NC(=O)Cn2ccc(=O)c3sccc32)cc1C | 0
Cc1ccc([C@@H]2C=C(C(=O)O)Nc3c(C(N)=O)nnn32)cc1 | -14
O=C(NC[C@H](O)c1ccc(Cl)s1)c1ccsc1 | 1
Cc1ccc(CC(=O)N2CCC(NC(=O)OC(C)(C)C)CC2C)o1 (configuration not stated) | -7
CNC(=NCCCOc1cccc(OC)c1)NC | -6
O=C(O)COc1ccccc1[C@H]1CC(O)=Nc2cccc3c2c1cn3Cc1cccc(F)c1 | 1
Oc1cccc(CN[C@H]2CCCc3occc32)c1Cl | 71
CCN(CC)CC(O)COc1c(Br)cc(C(C)(C)c2cc(Br)c(OCC(O)CN(CC)CC)c(Br)c2)cc1Br (configuration not stated) | 99
O=S(=O)(c1ccc(Cl)cc1)N1CCC(c2cc(-c3cccc(C(F)(F)F)c3)[nH]n2)CC1 | -1
COc1ccc(C)cc1NC(=O)C[C@H]1CCN(S(C)(=O)=O)C1 | 0
Cn1nc(-c2nc(-c3ccc(F)cc3)no2)c2c1CCN(C(=O)c1cccc(Cl)c1)C2 | -5
CN1CCc2ncnc(Nc3ccc4nc(N5CCCC5)sc4c3)c2C1 | 2
